# Screening results from PubChem.
# Only some compounds are listed: those with a hit (about 3.4% of all), similar ones and a draw of the others.
# MITF inh – MITF inhibitors, primary screen, biochemical, AlphaScreen, human. Microphthalmia-associated transcription factor (Homo sapiens), O75030. AlphaScreen MITF homodimerization, bead proximity signal. inhibition, % at 2.6 µM. hit rate 0.91% among 650,000. AID 1259374, 2018; in the data active means inhibition above about 50%;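 further: 0% = vehicle wells with protein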
# Target sequence (O75030 whole entry, looked up): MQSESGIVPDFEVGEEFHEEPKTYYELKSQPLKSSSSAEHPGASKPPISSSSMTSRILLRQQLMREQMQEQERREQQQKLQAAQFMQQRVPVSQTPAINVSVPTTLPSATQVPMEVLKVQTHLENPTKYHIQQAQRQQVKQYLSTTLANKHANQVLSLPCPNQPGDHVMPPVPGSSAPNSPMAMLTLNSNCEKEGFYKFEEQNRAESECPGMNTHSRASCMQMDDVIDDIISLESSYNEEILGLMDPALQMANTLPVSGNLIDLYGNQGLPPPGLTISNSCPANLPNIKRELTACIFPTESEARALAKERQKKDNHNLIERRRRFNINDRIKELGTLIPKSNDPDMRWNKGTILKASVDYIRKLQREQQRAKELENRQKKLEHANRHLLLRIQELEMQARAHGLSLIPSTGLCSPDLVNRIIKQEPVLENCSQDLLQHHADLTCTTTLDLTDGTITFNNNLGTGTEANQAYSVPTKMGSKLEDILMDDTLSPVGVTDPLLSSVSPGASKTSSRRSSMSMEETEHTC
# FBW7 activator – FBW7 E3 ligase activators, primary screen, biochemical, AlphaScreen, human. F-box/WD repeat-containing protein 7 (Homo sapiens), Q969H0. AlphaScreen FBW7–phospho-cyclin E peptide binding, activator screen. normalized activity (activation), % at 26.1 µM. hit rate 0.13% among 650,000. AID 1259310, 2017; in the data active means normalized activity above about 1.9%;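 further: purified mutant Fbw7 with reduced substrate affinity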
# GPR151 ag – activators of human GPR151, primary screen, cell-based, PathHunter beta-arrestin, luminescence | G-protein coupled receptor 151 (Homo sapiens), Q8TDV0 | PathHunter beta-arrestin GPR151 cells | activation, % at 11.2 µM | hit rate 1% among 650,000 | AID 1508602, 2020; in the data active means activation above about 4.9%;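 further: 0% = median of compound wells and 100% = cells with positive control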
# TEAD-YAP inh – TEAD-YAP interaction inhibition, primary screen, TEAD-YAP interaction inhibitor project, luminescence, HEK-TIYL cells | inhibition, % at 9.12 µM | AID 1259422, 2018 | TEAD-Gal4/YAP UAS-luciferase luminescence | hit rate 1.4% among 640,000; in the data active means inhibition above about 32%;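 further: 0% = median of test compound wells and 100% = reference inhibitor wells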
# MITF inh conf – MITF inhibitors, retest of hits, confirmation, biochemical, AlphaScreen, triplicate | shares compounds with MITF inh | AlphaScreen MITF homodimerization, biotin/His-MITF beads | inhibition, % at 2.6 µM | hit rate 16% among 4,700 | AID 1259372, 2018;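 active means inhibition above a cutoff derived from the DMSO control wells, cut at about 28% in these data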;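 further: 0% = MITF dimer wells with DMSO only; inhibitors lower the bead chemiluminescence by keeping MITF from dimerizing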
# AlphaScreen DR – AlphaScreen optical interference compounds, dose response, counter-screen, biochemical, HTS. shares compounds with MITF inh. AlphaScreen optical interference counterscreen, cell-free. IC50, µM. hit rate 6% among 480. AID 1259373, 2018; call rule not given here
# AS interf ctr – AlphaScreen optical interference compounds, counter-screen for MITF inhibitor project, biochemical, triplicate; shares compounds with MITF inh; LysRS AlphaScreen counterscreen, signal interference; inhibition, % at 2.6 µM; hit rate 7.6% among 4,700;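 active means inhibition above a cutoff derived from the DMSO control wells, cut at about 30% in these data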
# * hit, by the source's call; . = no result given.
SMILES,MITF inh,FBW7 activator,GPR151 ag,TEAD-YAP inh,MITF inh conf,AS interf ctr,others
COc1ccc(-c2csc3ncnc(NCCN4CCOCC4)c23)cc1,82*,0,-2,13,16,18,
COc1ccc(CN2CCN(Cc3ccc(F)cc3)CC2)c(OC)c1,81*,0,0,0,8,20,
Cc1ccc(Cn2c(=N)n(CC(O)COc3ccc(Cl)cc3)c3ccccc32)cc1 (stereo not drawn),64*,0,2,3,11,4,
COc1ccc(CCNc2cc(N3CCN(S(=O)(=O)c4ccc(OC)c(OC)c4)CC3)ccc2[N+](=O)[O-])cc1OC,2,0,0,-6,.,.,
CC(=O)Nc1sc(Cc2ccc3c(c2)OCO3)c(C)c1C(N)=O,2,0,-1,-2,.,.,
CNCCCOc1ccc(C)cc1OC,52*,0,2,-4,-2,2,
CCOC(=O)c1cnc(-n2[nH]c(C)c(Cc3ccccc3)c2=O)[nH]c1=O,96*,0,1,1,87*,100*,
COc1ccc(OC)c(CN2CCC(C(=O)NCC3CCCO3)CC2)c1 (stereo not drawn),54*,0,-1,8,-7,0,
CC1=CC(C)(C)N(C(=O)CNCCCN2CCOCC2)c2cc(C)ccc21,56*,0,-1,-1,6,17,
CN1CCN(C(=O)CC2C(=O)NCCN2Cc2c(F)cccc2Cl)CC1 (stereo not drawn),12,0,-1,11,.,.,
O=C1NC(c2ccccc2)=C([N+](=O)[O-])C(c2cccc(F)c2)N1 (stereo not drawn),76*,0,2,12,-5,-8,
Cc1sc2ncnc(N(C)CCc3ccccn3)c2c1C,73*,0,0,2,4,2,
Cc1ccc(NC(=O)CSc2nnc(C)s2)c(C)c1,-3,0,0,-11,.,.,
O=C1CCCN1CCCNc1nc(-c2ccccc2)nc2c1ncn2-c1ccsc1,10,0,1,30,.,.,
COc1cc(COc2ccc3c4c(c(=O)oc3c2)CCCC4)cc(OC)c1OC,57*,0,1,-10,10,5,
O=S(=O)(NCC(c1ccc(F)cc1)N1CCOCC1)c1ccc2c(c1)OCCO2 (stereo not drawn),55*,0,-1,5,6,4,
CCc1c(C)[nH]c2c1C(=O)C(CN1CCOCC1)CC2 (stereo not drawn),-26,0,1,.,.,.,
O=[N+]([O-])c1ccc(S(=O)(=O)N2CCN(Cc3ccc(Br)cc3)CC2)cc1,61*,0,-2,6,21,36*,
COc1ccc(CN2CCN(Cc3ccc4c(c3)OCO4)CC2)c(OC)c1OC,79*,0,1,6,10,15,
CC(C)NC(=O)NC(=O)CSc1nnc(N)s1,64*,0,0,-3,1,-3,
O=C(Cc1cn(-c2ccc(NCCN3CCOCC3)nn2)c2ccccc12)NCCCN1CCCC1=O,59*,0,1,-4,5,2,
CCN(CC)CCNC(=O)c1cccc(Br)c1,0,0,1,-5,.,.,
COc1ccc(-n2nc3c(c2NC(=O)c2ccc4c(c2)OCO4)CSC3)cc1,89*,0,-1,18,-8,-6,
COC(=O)C1=C(O)/C(=C\c2cc(C)n(-c3cc(Cl)ccc3C)c2C)N=C1C,-12,0,0,0,.,.,
O=C(c1cccnc1)N1CCN(Cc2ccncc2)CC1,86*,0,-2,14,7,15,
SMILES,MITF inh,FBW7 activator,GPR151 ag,TEAD-YAP inh,MITF inh conf,AS interf ctr,others
COc1ccc(OC)c(Cc2nnc(CCC(=O)NCCc3nc(C)c(C)s3)o2)c1,11,0,-1,-9,.,.,
COC(=O)c1ccc(NC(=O)CNS(=O)(=O)c2c(C)cc(C)cc2C)cc1,20,1,0,-12,.,.,
CN(C)CCOc1ccccc1-c1ccccc1,61*,0,1,3,-1,14,
CCOc1ccc(-c2nnc(SCC(N)=O)n2-c2ccccc2)cc1,-11,1,0,-3,.,.,
CCOC(=O)C1=C(C)NC2=C(C(=O)C(C(=O)OC)C(C)C2)C1c1ccc(C)cc1 (stereo not drawn),10,1,-2,-1,.,.,
COc1ccccc1CN[C@H]1C[C@H]2C(=O)N[C@H](CO)C(=O)N2C1,17,0,0,-5,.,.,
O=C(CNCCCN1CCOCC1)Nc1ccccc1N1CCOCC1,84*,0,0,-2,-8,-7,
CN1C(=O)/C(=C/c2ccccc2O)NC1=S,1,1,-1,16,.,.,
COc1ccc(CCC(=O)N2CCC(Cn3c(C)nc4ccccc43)CC2)cc1,78*,-1,1,15,16,18,
CC(Oc1ccc(Br)cc1)C(=O)Nc1ccccc1 (stereo not drawn),-16,0,-1,1,.,.,
CCOc1ccc2nc(SCCC(=O)Nc3ccc(OC)cc3)sc2c1,1,0,3,28,.,.,
CCc1ccc(CN2CCN(C3CCCC(C)C3)CC2)cc1 (stereo not drawn),64*,0,-2,-3,0,-1,
O=C(NCCO)c1ccc2nc(-c3ccco3)c(-c3ccco3)nc2c1,74*,-1,-1,7,83*,24,AlphaScreen DR=>6.5
CC(=O)CC(=O)Nc1ccnn1-c1ccccc1,-17,0,-1,1,.,.,
Oc1ccccc1C(Nc1nccs1)c1ccc2cccnc2c1O (stereo not drawn),41,-2,2,24,.,.,
O=C(c1ccc(F)cc1)N1CCN(Cc2ccncc2)CC1,63*,0,0,-5,10,-7,
Cc1ccc(OCCN2CCCC(C)C2)c([N+](=O)[O-])c1 (stereo not drawn),58*,0,-1,8,13,12,
CN=C1SC(CC(=O)Nc2cccc(C(=O)O)c2)C(=O)N1C (stereo not drawn),53*,0,3,10,36*,9,AlphaScreen DR=>6.5
COc1ccc(C)cc1NC(=O)C(C(C)C)N1C(=O)c2ccccc2C1=O (stereo not drawn),71*,0,0,5,0,-2,
CCc1nnc(NC(=O)/C=C/c2ccco2)s1,0,0,1,-34,.,.,
